Only some compounds are listed: those with a hit (about 2.8% of all), similar ones and a draw of the others.
PAFAH1B3 inh – inhibitors of human PAFAH1B3. 340,000 compounds, 0.28% hits. AID 492972. Q15102. inhibition, % at 3.39 µM. recombinant PAFAH1B3, FP-rhodamine probe, fluorescence polarization;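 active = inhibition above the screen-wide average of all tested compounds plus 3 SD, cut at about 25% in these data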
Target sequence (Q15102 whole entry, looked up): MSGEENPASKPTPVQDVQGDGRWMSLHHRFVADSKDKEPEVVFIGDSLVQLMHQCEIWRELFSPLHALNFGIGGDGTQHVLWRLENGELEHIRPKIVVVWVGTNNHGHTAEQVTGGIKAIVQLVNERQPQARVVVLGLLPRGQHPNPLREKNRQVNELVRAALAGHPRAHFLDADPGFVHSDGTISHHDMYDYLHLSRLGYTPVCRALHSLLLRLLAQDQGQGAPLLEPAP
PAFAH1B2 inh – blocks human PAF acetylhydrolase 1b catalytic subunit 2; P68402; recombinant PAFAH1B2, FP-rhodamine activity probe, fluorescence polarization; inhibition, % at 3.39 µM; 340,000 compounds, 1.2% hits; AID 492953;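 active = inhibition above the mean of all tested compounds plus 3 SD, cut at about 24% in these data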
Target sequence (P68402 whole entry, looked up): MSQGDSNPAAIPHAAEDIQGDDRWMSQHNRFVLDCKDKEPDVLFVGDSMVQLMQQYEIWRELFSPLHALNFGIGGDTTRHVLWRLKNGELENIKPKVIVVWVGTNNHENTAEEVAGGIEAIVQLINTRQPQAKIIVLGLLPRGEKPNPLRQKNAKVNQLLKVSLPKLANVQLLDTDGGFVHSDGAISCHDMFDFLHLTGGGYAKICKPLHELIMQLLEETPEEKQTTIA
HTRA1 inh – inhibitors of human serine peptidase HTRA1; recombinant HTRA1, FP-rhodamine activity-based probe, fluorescence polarization; inhibition, % at 5.96 µM; 340,000 compounds, 0.5% hits; AID 504803; in the data active = inhibition above about 36%
pPAFAH FP inh – inhibitors of human plasma PAF acetylhydrolase (pPAFAH) | Q13093 | recombinant pPAFAH, FP-rhodamine probe fluorescence polarization | inhibition, % at 3.39 µM | 330,000 compounds, 1.5% hits;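 active = inhibition above the mean inhibition across the screen plus 3 SD, cut at about 25% in these data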;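 also: inhibitors block binding of the rhodamine activity-based probe so polarization drops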
PAFAH2 FP inh – inhibitors of human PAFAH2; Q99487; inhibition, % at 3.39 µM; recombinant PAFAH2, FP-rhodamine activity probe, fluorescence polarization; 340,000 compounds, 0.99% hits;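 active = inhibition above the mean over all tested compounds plus 3 SD, cut at about 30% in these data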;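 also: inhibitors block probe labeling of enzyme so polarization drops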
DAGLB inh – blocks human DAGLB lipase activity. Q8NCG7. HEK293T DAGLB membrane lysate, EnzChek fluorogenic substrate. inhibition, % at 5.17 µM. 340,000 compounds, 0.059% hits. AID 504411; in the data active = inhibition above about 34%
pPAFAH FP conf – confirmation of human plasma PAF acetylhydrolase (pPAFAH) inhibitors. shares compounds with pPAFAH FP inh. recombinant pPAFAH, FP-Rh probe fluorescence polarization. inhibition, % at 3.39 µM. 2,300 compounds, 72% hits. AID 463230;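 active = mean inhibition of the triplicate above the hit cutoff set for the earlier primary screen, cut at about 25% in these data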
Each line names hits and unclear results; the compound was inactive in the other large screens (follow-up assays come after a bar, where shown).

N=C1/C(=C/c2ccc(-c3cccc(C(=O)O)c3)o2)C(=O)N=C2SC=C(c3ccccc3)N12	PAFAH1B3 inh 27, PAFAH1B2 inh 26, pPAFAH FP inh 50, PAFAH2 FP inh 32 | pPAFAH FP conf 62
COc1cc(OC)cc(-c2c(-c3cccs3)c3cc(-c4ccc(OCc5ccccc5)cc4)ccc3n2C)c1	pPAFAH FP inh 45 | pPAFAH FP conf inactive
O=C(COC(=O)c1ccc2[nH]c3c(c2c1)CCCC3)Nc1ccccc1	pPAFAH FP inh 43, PAFAH2 FP inh 77 | pPAFAH FP conf 41
COc1ccc(NC(=O)CN(C)C2CCCCC2)cc1Cl	none
O=C1NC(=Nc2ccccc2Cl)S/C1=C\c1cc([N+](=O)[O-])ccc1O	PAFAH1B3 inh 61, PAFAH1B2 inh 28, pPAFAH FP inh 41, PAFAH2 FP inh 44 | pPAFAH FP conf 63
O=c1onc(-c2ccccc2)n1Cc1ccc([N+](=O)[O-])cc1	none (no result: PAFAH1B3 inh, PAFAH1B2 inh, pPAFAH FP inh, PAFAH2 FP inh)
CCn1c(NC(=O)c2cccc(Cn3cc(Cl)cn3)c2)nc2ccccc21	pPAFAH FP inh 65 | pPAFAH FP conf 65
O=C(COC(=O)COc1ccccc1)NCCc1ccccc1	none
Cc1ccc(NC(=O)C2CC(=O)N(C(C)C)C2)cc1C (stereo not given)	none
CCC(CO)Nc1ncnc2c1cnn2-c1ccc(Cl)cc1 (stereo not given)	none
Cc1ccc(S(=O)(=O)Nc2cccc(C(=O)NCCCN3CCOCC3)c2)cc1F	none
Cc1cc2c(cc(C(=O)OCC(=O)NCc3ccco3)n2C)s1	none
CCc1ccc(NC(=O)C(C)OC(=O)c2cc(=O)[nH]c3ccc(S(=O)(=O)Nc4ccc(F)cc4)cc23)cc1 (stereo not given)	pPAFAH FP inh 73 | pPAFAH FP conf 56
CCCC1=Nc2cc(C(=O)NCCCN3CCN(C)CC3)ccc2Sc2ccccc21	pPAFAH FP inh 34 | pPAFAH FP conf inactive
O=C(O)c1ccccc1NS(=O)(=O)c1ccc(NN=Cc2cccc(Cl)c2)c([N+](=O)[O-])c1	pPAFAH FP inh 66 | pPAFAH FP conf 77
COc1ccccc1NC(=O)CSc1nc(O)cc(=O)n1-c1ccccc1OC	pPAFAH FP inh 43 | pPAFAH FP conf inactive
CCC(C)(C)NC(=O)CN(C(=O)C(=O)Nc1ccc2c(c1)OCCO2)C1CC1	none
CC1CC(C)CN(C(=O)COC(=O)COc2ccccc2C#N)C1 (stereo not given)	none
COc1cc(Cl)c(C)cc1NC(=O)CSc1sc2c(O)cc(=O)[nH]c2c1C#N	pPAFAH FP inh 40 | pPAFAH FP conf 31
COc1ccc(Br)cc1/C=c1\sc2nc(-c3ccco3)nn2c1=O	pPAFAH FP inh 44 | pPAFAH FP conf inactive
CCOC(=O)C1CCCN(C(=O)c2cc(-c3ccco3)nc3ccccc23)C1 (stereo not given)	pPAFAH FP inh 49 | pPAFAH FP conf 40
O=C(Oc1nsnc1N1CCCCC1)N1CCOCC1	pPAFAH FP inh 79 | pPAFAH FP conf 73
COc1ccc(S(=O)(=O)N2CCCCC2)cc1NC(=O)CCOc1cc(C)ccc1C	none
O=C(CN(Cc1ccc(F)cc1)C(=O)c1csnn1)NC1CCCC1	none
O=C(NCc1cccnc1)c1ccc(NS(=O)(=O)c2ccc(F)cc2)cc1	none
O=C(Nc1cc2cc([N+](=O)[O-])ccc2oc1=O)c1cccs1	none (no result: PAFAH1B3 inh, PAFAH1B2 inh, HTRA1 inh, PAFAH2 FP inh, DAGLB inh)
CCCCOc1cc(NCc2ccccc2)c2ncn(C(C)C)c2c1	pPAFAH FP inh 36 | pPAFAH FP conf 39
C#CCNc1cc(C)nc2ncnn12	pPAFAH FP inh 51 | pPAFAH FP conf inactive
COc1cc(/C=N/NC(=O)C(Cc2c[nH]c3ccccc23)NC(=O)OCc2ccccc2)cc([N+](=O)[O-])c1O (stereo not given)	PAFAH1B2 inh 43, pPAFAH FP inh 46 | pPAFAH FP conf 52
Cc1cc(C(=O)CSc2nnc(CCC(N)=O)n2C)c(C)n1C1CC1	none (no result: pPAFAH FP inh)
O=C(CCNS(=O)(=O)c1ccccc1)OCC(=O)c1ccc(Br)cc1	none
Cc1ccsc1/C=C(\C#N)C(=O)NC1CCS(=O)(=O)C1 (stereo not given)	none
O=C(/C=C/c1ccc([N+](=O)[O-])cc1)c1ccccc(=O)c1O	none (no result: pPAFAH FP inh)
O=C(NNC(=S)Nc1ccccc1)c1cc(-c2cccnc2)nc2ccccc12	none
O=C(COC(=O)CC1CC2CCC1C2)Nc1c(F)cccc1F (stereo not given)	none
O=C(O)CCc1ccc(-c2ccc(Cl)cc2)n1Cc1ccco1	pPAFAH FP inh 35 | pPAFAH FP conf inactive
CCOc1ccc(S(=O)(=O)N(C)c2ccc(OCC(=O)NCCc3ccc(OC)cc3)cc2)cc1	none
CCCCC(=O)Nc1nc(C)c(-c2csc(Nc3cc(Cl)ccc3OC)n2)s1	none
N#Cc1c(SCC(=O)Nc2nncs2)sc2c(O)cc(=O)[nH]c12	PAFAH1B3 inh 36, pPAFAH FP inh 49, PAFAH2 FP inh 37 | pPAFAH FP conf inactive
Cc1oc(-c2ccc(Cl)cc2)cc1-c1nn2c(-c3ccoc3C)nnc2s1	pPAFAH FP inh 53 | pPAFAH FP conf 43
CC(C)(C)c1ccc(-n2ncc3c2CCCC3NC(=O)CCN2CCCO2)cc1 (stereo not given)	pPAFAH FP inh 37 | pPAFAH FP conf inactive
Cc1cc(NC(=O)c2ccc(NC(=O)C(C)C)cc2)no1	pPAFAH FP inh 41 | pPAFAH FP conf inactive
Cc1cc(C)n(-c2ccc(C(=O)OCC(=O)c3ccc(Br)s3)cc2)n1	pPAFAH FP inh 36, PAFAH2 FP inh 50 | pPAFAH FP conf 27
CCOCCOC(=O)COc1ccc2c(=O)c(Oc3ccc(OC)cc3)coc2c1	none
Cc1cc(C)n(-c2ccc(C(=O)OCc3ccccc3)cc2)n1	none
CC(=O)Nc1ccc(S(=O)(=O)Nc2nc3ccccc3nc2Nc2ccc(N)cc2)cc1	pPAFAH FP inh 38 | pPAFAH FP conf inactive
CCOC(=O)c1c(-c2ccccc2)csc1NC(=O)/C(C#N)=C/c1ccc(O)c(OC)c1	pPAFAH FP inh 40 | pPAFAH FP conf inactive
CCCCN1Cc2c(nc3cc(-c4ccco4)[nH]n3c2=O)C1=O	pPAFAH FP inh 63, PAFAH2 FP inh 32 | pPAFAH FP conf inactive
COc1ccc(NC(=O)Nc2cc(C(=O)O)ccc2N2CC3CC(C2)c2cccc(=O)n2C3)c(OC)c1 (stereo not given)	none
COc1ccc(N2CCC(CNC(=O)Nc3ccc(Cl)cc3)C2)cc1 (stereo not given)	pPAFAH FP inh 36 | pPAFAH FP conf inactive
COc1cc(OC)c2c(O)c3c(c(-c4c5c(c(O)c6c(OC)cc(OC)cc46)CO[C@@H](C)[C@H]5O)c2c1)[C@H](O)[C@H](C)OC3	pPAFAH FP inh 78 | pPAFAH FP conf 68
CCc1nnc(NC(=O)[C@@H](NS(=O)(=O)c2ccc3c(c2)OCCO3)C(C)C)s1	none (no result: pPAFAH FP inh)
O=S(=O)(Nc1nc2ccccc2nc1Nc1ccc2c(c1)OCCO2)c1cccs1	pPAFAH FP inh 49 | pPAFAH FP conf 49
